Measured values published in PubChem BioAssay (NCATS).
Inconclusive results are not listed. Activity calls are given as the source filed them. The call rests on the fitted dose curve; in most records, active means well fitted inhibition curve with a large enough effect; inconclusive means small, poorly fitted or top-dose-only effect; inactive means flat fitted curve, though single readings scatter.
On the % scale 0 is the no-effect control and ±100 the full control effect; potency means the concentration at half of the fitted maximal effect.

These compounds were tested against Phospholipid hydroperoxide glutathione peroxidase GPX4 (Homo sapiens) (UniProt P36969) (assay: Primary qHTS Assay for Inhibitors of Recombinant Selenoprotein Glutathione Peroxidase 4 (GPX4) (AID 1845192; further: nearly all actives have a fitted effect of over 65% in size)). Conditions: recombinant GPX4, GR-coupled NADPH fluorescence, 15 min; series mostly up to 50 µM; activity change, negative = inhibition: at the top concentration.
Sequence of Phospholipid hydroperoxide glutathione peroxidase GPX4 (Homo sapiens) (P36969 whole entry, looked up): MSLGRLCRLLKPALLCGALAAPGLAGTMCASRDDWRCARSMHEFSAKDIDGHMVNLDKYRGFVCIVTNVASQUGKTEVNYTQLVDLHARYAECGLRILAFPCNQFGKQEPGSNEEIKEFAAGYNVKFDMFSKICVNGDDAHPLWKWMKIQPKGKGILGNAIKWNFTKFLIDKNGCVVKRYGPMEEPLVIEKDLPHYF
How it was run: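 GR-coupled readout: 100 nM GR, 1 mM GSH, 0.5 mM NADPH; NADPH fluorescence (ex 340/em 450 nm) read at t=0 and after 15 min RT. GPX4 200 nM, preincubated 30 min with compound; substrate 0.5 mM CHP.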
`N#CC(c1ccnc(NCCc2cccnc2)n1)c1nc2ccccc2s1` (stereo unspecified) was tested, and the “activity change, negative = inhibition” value was -27.3% (inactive). With `CC(C)C[C@@H](N)[C@H](O)C(=O)N[C@H](C(=O)N[C@H](C(=O)N[C@@H](CC(=O)O)C(=O)O)C(C)C)C(C)C` the “outcome” value was “inactive”. With `O=C(NCCCCN1CCOCC1)c1cc2ccccc2o1` the “activity change, negative = inhibition” value was -10.8% (inactive). For `CO[C@@H]1C(N(C)C(=O)c2ccccc2)C[C@H]2O[C@]1(C)n1c3ccccc3c3c4c(c5c6ccccc6n2c5c31)C(=O)NC4=O` (stereo partly specified), the Potency was 18 µM (active). In the case of `CN(C)N=Nc1nc[nH]c1C(N)=O`, the “activity change, negative = inhibition” value is reported as -3.97% (inactive). With `CSc1cccc(Nc2ncc3cc(-c4c(Cl)cccc4Cl)c(=O)n(C)c3n2)c1` the “outcome” value was “inactive”. For `Cn1cc(-c2ccc3nnc(Sc4ccc5ncccc5c4)n3n2)cn1`, the “activity change, negative = inhibition” value was -16.4% (inactive). For `O=[N+]([O-])c1ccc(Nc2ccccc2-c2ccccc2)c2nonc12`, the “activity change, negative = inhibition” value was -35.5% (inactive). For `Cc1ccc(NC(=O)c2ccc(CN3CCN(C)CC3)cc2)cc1Nc1nc(-c2cccnc2)cs1`, the “activity change, negative = inhibition” value was -4.94% (inactive). In the case of `Cc1cccc(-c2[nH]c(C(C)(C)C)nc2-c2ccc3c(c2)OCO3)n1`, the “activity change, negative = inhibition” value is reported as 3.78% (inactive). In the case of `CCCCCCCCCCCCCC(=O)N[C@H](CO)[C@H](O)c1ccc([N+](=O)[O-])cc1`, the “activity change, negative = inhibition” value is reported as 3.05% (inactive). For `CCC[C@H](N[C@@H](C)C(=O)N1[C@@H]2CCCC[C@H]2C[C@H]1C(=O)O)C(=O)OCC`, the “activity change, negative = inhibition” value was -0.857% (inactive). For `CC(NCCc1ccc(O)cc1)C(O)c1ccc(O)cc1` (stereo unspecified), the “activity change, negative = inhibition” value was 2.43% (inactive). `Cc1nn(Cc2ccccc2Cl)c(C)c1CN(C)CC(O)COc1ccc(Cl)cc1` (stereo unspecified) was tested, and the “activity change, negative = inhibition” value was -0.835% (inactive). With `NCC1CCC(C(=O)O)CC1` (stereo unspecified) the Potency was “inactive”. For `CCC(c1ccc(O)cc1)C(CC)c1ccc(O)cc1` (stereo unspecified), the “activity change, negative = inhibition” value was -16.1% (inactive). `CCCCc1ccc(NS(=O)(=O)c2ccc(C)c(C(=O)N3CCN(c4cccc(C)c4C)CC3)c2)cc1` was tested, and the “activity change, negative = inhibition” value was -22.3% [at 100 µM] (inactive). For `OC(c1cc(C(F)(F)F)nc2c(C(F)(F)F)cccc12)C1CCCCN1` (stereo unspecified), the “activity change, negative = inhibition” value was -4.5% (inactive). `CN(C)CC[C@H](CSc1ccccc1)Nc1ccc(S(=O)(=O)NC(=O)c2ccc(N3CCN(Cc4ccccc4-c4ccc(Cl)cc4)CC3)cc2)cc1[N+](=O)[O-]` was tested, and the “activity change, negative = inhibition” value was -22.1% (inactive). For `COc1ccc2c(c1)c(C1=C(c3c[nH]c4ccccc34)C(=O)NC1=O)cn2CCCN(C)C`, the “activity change, negative = inhibition” value was -9.14% (inactive). `COc1ccnc(CS(=O)c2nc3ccc(OC(F)F)cc3[nH]2)c1OC` (stereo unspecified) was tested, and the Potency was 16.1 µM (active).
